In the library only some 5.3% were active in any assay of this set; here they are far more common.
Vaccinia Venus = qHTS for Stage-Specific Inhibitors of Vaccinia Orthopoxvirus: Venus Reporter Primary qHTS; Potency, µM (doses to about 36.5 µM), actives largely listed as inhibitors; Vaccinia virus Venus reporter expression, fluorescence; 0.46% of 330,000 active; calls by dose curve; tested in A549 cells; also: nearly all actives have a fitted effect of over 30% in size
HCV inh = qHTS Assay for Inhibitors of Hepatitis C Virus (HCV); AID 651820, 2012; Potency, µM (series often up to 41.8 µM), most hits filed as inhibitors; 3.4% of 340,000 active; Huh7.5.1 HCVcc-Cre infection, luciferase reporter, 44 h; active = well fitted inhibition curve with a large enough effect; inconclusive = small, poorly fitted or top-dose-only effect, or another doubt; inactive = no such curve, though single readings can be large or run the other way
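Infectious HCVcc-Cre (~0.5 moi) was added to cells just after compound, with cells seeded 4 h earlier at 1,000 per well. Luciferase activity after 44 h culture reported infection; substrate was incubated 15 min at room temperature before reading.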
Vaccinia mCherry = qHTS for Stage-Specific Inhibitors of Vaccinia Orthopoxvirus: mCherry Reporter Primary qHTS; Vaccinia virus mCherry reporter infection, fluorescence; Potency, µM (series often up to 36.5 µM), actives largely listed as inhibitors; 0.63% of 310,000 active; AID 720579, 2013; calls by dose curve; tested in A549 cells; also: nearly all actives have a fitted effect of over 35% in size
FMDV antiviral = High Throughput Screening for Foot and Mouth Disease Virus Antivirals. 1.2% of 410,000 active. Potency, µM (highest dose often 57.9 µM), hits mostly inhibitors. FMDV antiviral cell-based qHTS; calls by dose curve; tested in HEK293T cells; also: read-out not given here; nearly all actives have a fitted effect of over 45% in size
Marburg entry inh = qHTS for inhibitors of binding or entry into cells for Marburg Virus; AID 540276, 2011; 1.8% of 300,000 active; Potency, µM (titrated, usually from 37.8 µM), hits mostly inhibitors; Marburg virus pseudotyped entry inhibition, cell reporter; calls by dose curve; tested in HEK293 cells
LASV entry inh = qHTS for Inhibitors of binding or entry into cells for Lassa Virus; Lassa virus pseudotype entry inhibition, cell reporter; Potency, µM (doses to about 37.9 µM), actives largely listed as inhibitors; 1.2% of 300,000 active; AID 540256, 2011; calls by dose curve; tested in HEK293 cells; also: nearly all actives have a fitted effect of over 50% in size
Numbers stand for hits.

What do the screens show for `N#CN(CC(N)=O)c1nc(N2CCCCC2)nc(N2CCCCC2)n1`?
Vaccinia Venus: inactive; HCV inh: 10µM; FMDV antiviral: inactive; Marburg entry inh: inconclusive; LASV entry inh: inactive

How did CCN(CC)c1ccc(NC(=O)c2cnn(CC)c2)cc1 do in these assays?
Vaccinia Venus: inactive; HCV inh: inconclusive; FMDV antiviral: inactive; Marburg entry inh: inconclusive; LASV entry inh: inactive

Results for O=C(OCc1c(F)cccc1Cl)c1cnc(Cl)c(Cl)c1 ?
Vaccinia Venus: inactive; HCV inh: 10µM; Vaccinia mCherry: inactive; FMDV antiviral: inactive; Marburg entry inh: inactive; LASV entry inh: inactive

Results for O=C(Nc1ccn(Cc2c(F)c(F)cc(F)c2F)n1)c1ccc(COc2cc(Cl)ccc2Cl)o1 ?
HCV inh: inconclusive; FMDV antiviral: inconclusive; Marburg entry inh: inactive; LASV entry inh: inactive

Results for CCOC(=O)c1[nH]c(C)c(C(=O)OCC(=O)N2CC(=O)Nc3ccccc32)c1C ?
Vaccinia Venus: inactive; HCV inh: inconclusive; Vaccinia mCherry: inactive; FMDV antiviral: inactive; Marburg entry inh: inconclusive; LASV entry inh: inactive

Results for CN(c1ccccc1)S(=O)(=O)c1cccc(NC(=O)C2CC(=O)N(Cc3ccccc3)C2)c1 (stereo not given) ?
HCV inh: 13µM; FMDV antiviral: inconclusive

Results for Cc1ccc(NS(=O)(=O)c2cc(NC(=O)c3ccc4c(c3)NC(=O)CS4)ccc2C)c(C)c1 ?
Vaccinia Venus: inactive; HCV inh: 11µM; Vaccinia mCherry: inactive; FMDV antiviral: inconclusive; Marburg entry inh: 10µM; LASV entry inh: inconclusive

What do the screens show for `Cc1ccc(C(=O)CCNc2ccc(Br)cc2)o1`?
Vaccinia Venus: inactive; HCV inh: inactive; Vaccinia mCherry: inactive; FMDV antiviral: inactive; Marburg entry inh: inactive; LASV entry inh: inactive

What do the screens show for `Cc1ccc2oc(/N=C(\N)NC(=O)C(C)(C)C)nc2c1`?
Vaccinia Venus: inactive; HCV inh: inactive; Vaccinia mCherry: inactive; FMDV antiviral: 35.5µM; Marburg entry inh: inconclusive; LASV entry inh: inconclusive

Results for Cc1ccc(OCCSc2nc3ccc(NC(=O)c4ccc5c(c4)OCO5)cc3s2)cc1 ?
Vaccinia Venus: 11µM; Vaccinia mCherry: inconclusive; FMDV antiviral: inconclusive; Marburg entry inh: inactive; LASV entry inh: inactive

What do the screens show for `COc1ccc(Cc2c(-c3ccc(Cl)cc3)nc3cc(C)c(Br)c(C)n23)c(C)c1`?
Vaccinia Venus: inactive; Vaccinia mCherry: inactive; FMDV antiviral: inactive

How did COc1ccc(Cl)cc1NC(=O)CSc1nccn1Cc1ccco1 do in these assays?
Vaccinia Venus: inactive; Vaccinia mCherry: inactive; FMDV antiviral: inactive; LASV entry inh: inactive

How did Cc1ccc(Cn2c(SCCN3CCCCC3)nc3c2c(=O)n(C)c(=O)n3C)cc1 do in these assays?
Vaccinia Venus: inconclusive; HCV inh: 12.6µM; FMDV antiviral: inactive; Marburg entry inh: inconclusive; LASV entry inh: inconclusive

How did N=c1c(C(=O)NCC2CCCO2)cc2c(=O)n3ccccc3nc2n1Cc1ccccc1 (stereo not given) do in these assays?
HCV inh: 7.1µM; FMDV antiviral: inactive

Results for CN(c1ccc(C(=O)NCCSCc2ccc(Cl)cc2)cc1)S(=O)(=O)c1ccccc1 ?
Vaccinia Venus: inactive; HCV inh: inconclusive; Vaccinia mCherry: inactive; FMDV antiviral: inactive; Marburg entry inh: inactive; LASV entry inh: inconclusive

What do the screens show for `CCCCc1nc(NCCNC(=O)c2ccco2)c(C#N)c2c1CSC(C)(C)C2`?
HCV inh: 11µM; FMDV antiviral: inconclusive; Marburg entry inh: inactive; LASV entry inh: inactive

What do the screens show for `Cn1c2ccccc2c(=O)c2ccc(C#CC3(O)CCCCC3)cc21`?
Vaccinia Venus: inactive; HCV inh: 10µM; Vaccinia mCherry: inactive; FMDV antiviral: inactive

Results for Cc1nnc(N2CCOCC2)c2nn(-c3ccccc3)c(C)c12 ?
Vaccinia Venus: inactive; HCV inh: inactive; Vaccinia mCherry: inactive; FMDV antiviral: inactive; Marburg entry inh: inactive; LASV entry inh: inconclusive

How did CCOC(=O)C1CCCN(C(=O)c2cnn(-c3ncc4c(n3)-c3ccccc3CCC4)c2C2CC2)C1 (stereo not given) do in these assays?
Vaccinia Venus: inactive; Vaccinia mCherry: inactive; FMDV antiviral: inactive

What do the screens show for `CCCCOc1ccccc1C1NC(=O)CCC1[N+](=O)[O-]` (stereo not given)?
Vaccinia Venus: inactive; HCV inh: inactive; Vaccinia mCherry: inactive; FMDV antiviral: inactive; Marburg entry inh: inconclusive; LASV entry inh: inconclusive

Results for CC1Cc2ccccc2N1C(=O)COC(=O)c1cccc(Br)c1 (stereo not given) ?
HCV inh: inactive; FMDV antiviral: inactive

Results for CCOc1ccc(C(C)=O)cc1CC(C(N)=O)C(N)=O ?
Vaccinia Venus: inactive; HCV inh: inactive; Vaccinia mCherry: inactive; FMDV antiviral: inactive; Marburg entry inh: inconclusive; LASV entry inh: inactive

How did CN(c1ccc(C(=O)NCCSC(C)(C)C)cc1)S(=O)(=O)c1ccccc1 do in these assays?
Vaccinia Venus: inactive; HCV inh: inactive; Vaccinia mCherry: inactive; FMDV antiviral: inactive; Marburg entry inh: inactive; LASV entry inh: 23µM

Results for Cc1ccc(-n2nc3c(=O)n(C(C)C(=O)NCc4ccc(Cl)cc4)nc(C)c3c2C)cc1 (stereo not given) ?
HCV inh: 22µM; FMDV antiviral: inconclusive

Results for COCCNC(=S)N/N=C(\C)c1ccc(Cl)c(Cl)c1Cl ?
Vaccinia Venus: inconclusive; HCV inh: inconclusive; Vaccinia mCherry: inconclusive; FMDV antiviral: inactive; Marburg entry inh: inconclusive; LASV entry inh: inconclusive

How did O=[N+]([O-])c1cccc(CN2CCN(Cc3ccc(Cl)cc3)CC2)c1 do in these assays?
Vaccinia Venus: inactive; HCV inh: 10µM; Vaccinia mCherry: inactive; FMDV antiviral: inconclusive; Marburg entry inh: inactive; LASV entry inh: inactive

What do the screens show for `CSCCC(c1nnnn1C1CCCCC1)N1CCC(n2c(=O)[nH]c3ccccc32)CC1` (stereo not given)?
Vaccinia Venus: inactive; Vaccinia mCherry: inactive; FMDV antiviral: inconclusive

What do the screens show for `NC(=O)CSc1nnc(-c2cc(-c3cccs3)nc3ccccc23)o1`?
Vaccinia Venus: 1.6µM; HCV inh: inconclusive; Vaccinia mCherry: inconclusive; FMDV antiviral: inactive; Marburg entry inh: inactive; LASV entry inh: inactive

Results for Cc1ccc2oc(/N=C(\N)NC(=O)C3CC3)nc2c1 ?
HCV inh: inactive; FMDV antiviral: inactive; Marburg entry inh: inactive

Results for CCCCN(CCCC)S(=O)(=O)c1ccc(NC(=O)Cc2cccs2)cc1 ?
HCV inh: inconclusive; FMDV antiviral: inactive; Marburg entry inh: inconclusive; LASV entry inh: 9.2µM

Results for CCc1ccccc1NC(=O)CN(C)S(=O)(=O)c1cccc2nsnc12 ?
Vaccinia Venus: inactive; Vaccinia mCherry: inactive; FMDV antiviral: inactive; Marburg entry inh: inactive; LASV entry inh: inactive

What do the screens show for `C/C(=N\Nc1nc(-c2ccccn2)nc2ccccc12)c1ccc(F)cc1`?
HCV inh: 4.5µM; FMDV antiviral: inactive

Screens deposited in PubChem BioAssay by National Center for Advancing Translational Sciences (NCATS).
